This is an account of results in paper PMC10668032, “Altered binding affinity of SIX1-Q177R correlates with enhanced WNT5A and WNT pathway effector expression in Wilms tumor”.

The full ranking holds about 33,000 sequences; the median of “e-score” is about -0.053, and the highest 2% start at about 0.38. For the sample, the highest values were picked, then their nearest neighbours and some sequences at random.

The target in this assay is T1, SIX1 homeodomain (reference allele) (human, UniProt Q15475 108-198).
T1 sequence: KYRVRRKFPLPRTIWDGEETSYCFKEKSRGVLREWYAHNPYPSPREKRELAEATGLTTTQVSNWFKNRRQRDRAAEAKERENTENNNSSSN
As to the kind of experiment: universal protein binding microarray; Universal all-10-mer PBM (8x60K, AMADID 030236), 300 nM GST-tagged protein, Alexa Fluor 488 anti-GST; buffer, salt, pH and temperature not stated (as in Berger); high values mean tight binding. The following applies: protein: ivt; tags: N-terminal GST; dsDNA, one strand shown. The method in brief:
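GST-tagged homeodomains were made by in vitro transcription/translation and quantified by anti-GST western blot against a recombinant GST standard curve. They were applied in duplicate at 300 nM final concentration to universal 'all 10-mer' protein binding microarrays (8×60K format). Binding was quantified as 8-mer E-scores with the Universal PBM Analysis Suite.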
For the sequence AGATCGGA, the binding signal was 0.255 ± 0.00445 E-score.
Consider CACTAATA, for which the binding signal was 0.215 ± 0.00278 E-score.
For GTTTGATA, the binding signal was found to be 0.379 ± 0.067 E-score.
As to AGATCTGC, the binding signal amounted to 0.204 ± 0.0418 E-score.
The result for CGGATTTA reads 0.196 ± 0.05 E-score; that for GATAGTAC, 0.212 ± 0.0174 E-score.
GTGTCAAC: the binding signal was 0.287 ± 0.0231 E-score.
The result for ATATTGTA reads 0.294 ± 0.0399 E-score; that for AACTGGAT, 0.172 ± 0.0594 E-score; that for AGGGTATA, 0.407 ± 0.0114 E-score.
The result for ATCCGGTC reads 0.318 ± 0.00861 E-score.
The result for GGATCGAC reads 0.297 ± 0.113 E-score; that for ATACTTGG, 0.199 ± 0.00946 E-score; that for GGTCTCAC, 0.203 ± 0.0591 E-score.
With AATACTTC, the binding signal is 0.2 ± 0.116 E-score.
The result for GAGATAGC reads 0.161 ± 0.0517 E-score; that for ATACTTGA, 0.222 ± 0.103 E-score.
The result for GATATAGA reads 0.318 ± 0.034 E-score; that for AGTATCGC, 0.435 ± 0.0231 E-score; that for GTGTCCCA, 0.204 ± 0.0515 E-score.
For the sequence CCTAGATC, the binding signal is 0.228 ± 0.0313 E-score.
As to ATATCAAA, the binding signal worked out at 0.374 ± 0.0809 E-score.
The result for AGATACGA reads 0.279 ± 0.0423 E-score; that for ATGGATCA, 0.383 ± 0.00801 E-score; that for TGAGATCA, 0.33 ± 0.0117 E-score.
On to CCTACACC, for which the binding signal stood at 0.163 ± 0.0313 E-score.
For AACGGATC, the binding signal stood at 0.376 ± 0.0111 E-score.
In the case of AATTGTGA, the binding signal is 0.185 ± 0.0272 E-score.
The result for ACGCTATC reads 0.296 ± 0.0306 E-score; that for CATCCGGC, 0.226 ± 0.0528 E-score.
Consider AGCGTATA, for which the binding signal was 0.233 ± 0.0627 E-score.
The result for ATACCGTG reads 0.384 ± 0.0192 E-score; that for CGGTATAC, 0.393 ± 0.00578 E-score; that for CGATCGTA, 0.212 ± 0.0626 E-score.
For ATCAAGGG, the binding signal was determined as 0.258 ± 0.0527 E-score.
The result for ATCACCGA reads 0.251 ± 0.0115 E-score; that for GGTGATCA, 0.315 ± 0.0247 E-score.
The result for GTATAGTA reads 0.285 ± 0.0663 E-score.
Take CCCGTGTC: the binding signal was found to be 0.255 ± 0.0128 E-score.
Regarding TATACATA, the binding signal was found to be 0.246 ± 0.0104 E-score.
The result for AGCCATCG reads 0.173 ± 0.0382 E-score; that for AAAGGATC, 0.279 ± 0.0681 E-score; that for CGGATACG, 0.38745 ± 0.000205 E-score.
The result for CCGAATCC reads 0.163 ± 0.0406 E-score; that for CGTAGTGA, 0.182 ± 0.0165 E-score.
The result for ACGATATG reads 0.417 ± 0.0227 E-score; that for AGGCGATA, 0.357 ± 0.00753 E-score.
As to ACAATATG, the binding signal stood at 0.239 ± 0.0268 E-score.
Turning to GATATTCA, the binding signal was 0.232 ± 0.0803 E-score.
The result for GATCTGGC reads 0.295 ± 0.0253 E-score; that for ATGTGATC, 0.32 ± 0.0109 E-score.
The result for ATACTGCA reads 0.242 ± 0.0213 E-score; that for GACACTGA, 0.161 ± 0.0506 E-score.
The result for CGTGTATA reads 0.247 ± 0.0518 E-score; that for ATAGATGA, 0.287 ± 0.0197 E-score.
Turning to CCCGGAGA, the binding signal is 0.169 ± 0.0421 E-score.
With GTATCGAC, the binding signal came out at 0.405 ± 0.0127 E-score.
Turning to CTGTATGA, the binding signal was determined as 0.187 ± 0.0219 E-score.
The result for AATACTGC reads 0.162 ± 0.0355 E-score; that for CACATATA, 0.165 ± 0.0792 E-score.
The result for ACCGGATA reads 0.364 ± 0.00187 E-score.
On to CATATCAC, for which the binding signal was 0.446 ± 0.0382 E-score.
On to GATACTCA, for which the binding signal amounted to 0.429 ± 0.0251 E-score.
The result for CCCGACAC reads 0.19 ± 0.0993 E-score; that for ACGGGATA, 0.376 ± 0.00774 E-score; that for CAAGATAC, 0.349 ± 0.0341 E-score.
CATATCTA: the binding signal is 0.322 ± 0.0223 E-score.
Regarding GCGTGATA, the binding signal was 0.437 ± 0.0364 E-score.
The result for CTGATCCA reads 0.357 ± 0.0346 E-score; that for CTGGAATC, 0.158 ± 0.0574 E-score.
ATCGGTTG: the binding signal came out at 0.238 ± 0.008 E-score.
The result for AGACCGGA reads 0.157 ± 0.0691 E-score.
The result for ATGATCCG reads 0.452 ± 0.00636 E-score; that for AGTATCCA, 0.391 ± 0.00372 E-score; that for AGATCCCG, 0.302 ± 0.0627 E-score.
The result for ATCGAGCG reads 0.156 ± 0.0113 E-score; that for ACATATAC, 0.244 ± 0.0208 E-score; that for ATCATGTG, 0.328 ± 0.0175 E-score.
In the case of ACCGATCA, the binding signal is 0.2912 ± 0.000771 E-score.
As for GGAGCATA, the binding signal was 0.213 ± 0.018 E-score.
Regarding GGGTATTA, the binding signal is 0.393 ± 0.0546 E-score.
The result for AGGCATAT reads 0.308 ± 0.0386 E-score.
The result for CCGATGAG reads 0.173 ± 0.0124 E-score; that for ATACTCTG, 0.354 ± 0.0279 E-score.
The result for CGATATGA reads 0.311 ± 0.0729 E-score; that for AGTGACAC, 0.354 ± 0.0169 E-score.
As for GGATCCAA, the binding signal stood at 0.41 ± 0.0258 E-score.
The result for GACACCGC reads 0.398 ± 0.0204 E-score.
